# Assay results taken from the supplement of paper PMC11417369.
# ± gives the standard deviation of the averaged measurements. The full ranking holds about 25,000 sequences; the median of “ln(normalized median fluorescence intensity)” is about 8.9, and the highest 2% start at about 10. What follows is part of a selection rich in the highest values, with near analogues and random picks from the rest.
# Tested on: PfAP2-LT AP2 domain (GST-tagged)
# Assay: gcPBM binding intensity (ln(normalized median fluorescence intensity)); higher = stronger DNA binding
# In short: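 After 1 h on an Agilent 4 × 180k array of primer-extended double-stranded 36-bp intergenic genomic probes and negative controls, bound GST-tagged P. falciparum DNA-binding domains were detected with Alexa488 anti-GST antibody and scanned at 488 nm. The domains had been expressed in E. coli, and binding took place in 1× PBS with 1% milk, 0.2 mg/ml BSA, 0.5% salmon testes DNA and 0.03% Triton X-100. Binding intensity is the highest Masliner-normalised natural-log median intensity across replicate spots of either probe orientation.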
row,Sequence,gcPBM binding intensity (ln)
1,TATAAATACAGATACACACACACACCGATATATATA [CACACA_site5271],9.94 ± 0.18
2,ACATATAATAAAAAATGTACACACATAAGAAAATTT [XGTACX_site6153],9.16 ± 0.38
3,ATTAAACCGTGGGAGCACACACACACACACACACAT [TGCATGCA_negctrl_site72],10.6 ± 0.4
4,ACGATGTTCATCACTACACACACAAAGAAATATATA [CACACA_site8859],9.26 ± 0.37
5,TACACATACAGACATACACACATACACATATACACA [CACACA_site6918],9.85 ± 0.23
6,TCAAAGCACCCATACACACACATATATATATATATA [CACACA_site4317],10.2 ± 0.18
7,TTTTGCAAATATTACTGTACACAATCTCATATAATT [XGTACX_site2584],8.81 ± 0.35
8,GGTAAGTACGACTTGACACACATACCCATATATATA [CACACA_site4837],9.2 ± 0.55
9,TACACAAGCAGACACACACACATATAGATTTATATA [CACACA_site6715],9.65 ± 0.35
10,ATGGTTTTTATTTTATGTACTTACTAAAATGAATAA [XGTACX_site4317],8.52 ± 0.37
11,TTTTTTAAAATATGGACACACATATATATATCTGTA [CACACA_site5535],8.88 ± 0.38
12,AAAAAAAAAAAAAACACACACACACGCATACAAAAT [CACACA_site6794],10.2 ± 0.13
13,ATATATATATATATATGTACATATACACATGTGTGC [XGTACX_site168],10.14 ± 0.099
14,CAACAACAAAAAAAAAAATAATAATAATAAAAAATA [TGCATGCA_negctrl_site271],8.71 ± 0.5
15,GATGAATAAATCAAAGCACACATACACCCACATATA [CACACA_site7986],9.67 ± 0.13
16,TTCTTTTTTCTTTATGGTACGTGTAATATATATCAA [XGTACX_site7960],8.82 ± 0.45
17,AAAAAGAAAAAAAACACACACAAATATAAATAAATA [CACACA_site1183],9.24 ± 0.49
18,TAGATACATAAACACACACACACATACATATATACA [CACACA_site9139],10.2 ± 0.23
19,AAAAAAAAAAAAAACACACACACATAGACCTCCAAT [CACACA_site3563],10.2 ± 0.26

row,Sequence,gcPBM binding intensity (ln)
1,ATATATATATATATATGTACATATTTCTCCATTTTT [XGTACX_site2869],9.61 ± 0.39
2,CATATAATTATATATCGTACATATTAATATAATTAC [XGTACX_site401],8.68 ± 0.38
3,AAATAAAACAGACACACACACACATACACAAAAAAA [CACACA_site7753],10.1 ± 0.22
4,ATTCTACACAGACATACACACATATATATATATATA [CACACA_site5826],9.835 ± 0.078
5,TTGTATATATTAAATTGTACTTATTTTTTGTATATA [XGTACX_site3251],8.64 ± 0.54
6,GTTCATCACATATACACATGCATATTCTAATATGTA [TGCATGCA_site809],8.95 ± 0.41
7,ATAAGATTATACAATTGTACGTTGTTCAAGATAAGG [XGTACX_site191],8.8 ± 0.42
8,TAAACATACATATACACACACACACCCACACCCACA [CACACA_site492],10.3 ± 0.18
9,TCTTTTTAACAAAAAAAAAAAAAAAAAAAAAAATTA [CACACA_negctrl_site1637],7.96 ± 0.43
10,AGATAGATACATACACGTACATATATATATACACAT [XGTACX_site4755],9.18 ± 0.35
11,AATACCCATATCTTCACACATACATAATAAATTATA [CACACA_site5367],8.81 ± 0.36
12,AAATATATTATATCATATATTAAAGCATATATTAAA [CACACA_negctrl_site1624],8.43 ± 0.42
13,AGCTCGGAAAAATTAGCATGCAAAAAAAAAAAAAAA [TGCATGCA_site658],8.59 ± 0.58
14,AAAAGGAACAGACACACACACATATATATATATATA [CACACA_site3587],10.3 ± 0.29
15,TAAAAATATAAAACATGTACATATATGCATATATTT [XGTACX_site8093],8.86 ± 0.48
16,AACACGCGCAGACACACACACACACGCACATATATA [CACACA_site7104],10.3 ± 0.28
17,AAATTTATAAAGAACACACACATATATATATATATA [CACACA_site48],10 ± 0.21
18,AAAAAAAAGAATTATTGTACAAAAGAACAATAAATA [XGTACX_site1368],8.73 ± 0.57
19,ACATTCAATAAACGTCGTACACTTTCCTTTTTATGA [XGTACX_site3274],8.86 ± 0.52

row,Sequence,gcPBM binding intensity (ln)
1,ATTTAATAAAAAAAAAAAATATTGTAGAATATGATG [GTGCAC_negctrl_site195],8.27 ± 0.52
2,AAAATGAACAAACACACACACATATATATATATATA [CACACA_site2403],10.27 ± 0.057
3,TATTGTAAGAAAGGCACACAGATAAAATTATTATAT [CACACA_site2921],8.83 ± 0.51
4,CCTTTAAGCAAAAACACACACACATATTTATTTATA [CACACA_site6294],9.41 ± 0.3
5,GGCATACACAGACACACACACACACCCACATATATA [CACACA_site591],10.2 ± 0.28
6,TATACACCCTAAAATACACACACACCCACCCATATA [CACACA_site9380],10.06 ± 0.078
7,TTTAAAAAAAAAAAAAAAAATTCTACATGTAATTTA [CACACA_negctrl_site1205],7.96 ± 0.41
8,AAATTGAATTAGTTAACACACAACTTTTATTTCATA [CACACA_site2840],8.74 ± 0.4
9,CACAAACAAAGACACACACACACACGCACAAAAATG [CACACA_site7193],10.3 ± 0.21
10,AAAAAAAAAAAAAAAACACACATACACCCCCACCCA [CACACA_site9117],9.89 ± 0.18
11,TTTTTTATATATGTGTGTGTGTGTGTGTCAAGTTTA [GTGCAC_negctrl_site460],10.3 ± 0.24
12,TTTCCCATAGGAAAAACACACATATATTATATATAA [CACACA_site1981],8.57 ± 0.4
13,ACACACAATACAAAAGTGCATATAATAATTAATCAT,9.34 ± 0.46
14,TTTGAAATATATTTAGTGCATATATATTGATTATAA [GTGCAC_site9604],8.39 ± 0.38
15,TAATAATCCACAAGCACACACACACCCATATATATA [CACACA_site1267],9.96 ± 0.13
16,TATATATAGAAACACACACACAAAAAAAAAAAAAAA [CACACA_site1506],9.15 ± 0.46
17,CCTTTTTTATTTACAACACACGTAAAGGTTCAAATA [CACACA_site1741],8.68 ± 0.42
18,CCTAAATAAATGGACACACACATATATATATATATA [CACACA_site1439],9.85 ± 0.29
19,GCCAAAAGGATATGCACACACACACCCATATATATA [CACACA_site2198],9.94 ± 0.42
